Data from PubChem BioAssay (NCATS).
“And” between values parts separate entries of the source, which are not always exact repeats. Equal entries are not always repeated. Records with an inconclusive call do not appear. Entries that show only a call come without a potency. The source made the active and inactive calls. Unless noted, the call rests on the fitted dose curve; in most records, active means well fitted curve in the direction sought with a large enough effect; inconclusive means small, poorly fitted or top-dose-only effect, or another doubt; inactive means no such curve, though single readings can be large; an effect the other way counts as inactive or inconclusive.

Tests used:
[1] = target: Cytochrome P450 3A4 (Homo sapiens) (UniProt P08684); test: qHTS Assay for Inhibitors and Substrates of Cytochrome P450 3A4 (AID 884); further: nearly all actives have a fitted effect of over 50% in size; further: potency means the concentration at half of the fitted maximal effect
Outline: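 Luminescent readout of luciferin produced by CYP3A4 (20 nM) dealkylation of Luciferin-PPXE, 25 uM (its KM). NADPH-driven reaction ran 60 min at RT after 10 min compound preincubation; data scaled to 57 uM ketoconazole as 100% inhibition.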

[2] = Confirmation and Secondary Assay for Modulators of Hemoglobin Beta Chain Splicing at IVS2 705 locus (AID 930);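 further: HeLa cells stably expressing the EGFP-705 splicing reporter; GFP fluorescence per well restored by corrected splicing of the IVS2-705 intron in EGFP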
Outline: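 Fluorescence gain (488 nm laser, 500-520 nm PMT) reflects restored correct splicing of a mutant IVS2-705 intron inside EGFP in stably transfected HeLa cells after 2-day compound treatment.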

[3] = Confirmation and Secondary Assay for Modulators of Hemoglobin Beta Chain Splicing at IVS2 654 locus (AID 910);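 further: per-well total GFP intensity by laser scanning cytometry after 2-day treatment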
Outline: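 HeLa cells stably carrying EGFP interrupted by mutant beta-globin IVS2-654 intron (CMV-driven) were treated with compound for 2 days at 37C; corrected splicing was scored as total peak GFP intensity per well (488 nm excitation, 500-520 nm emission).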

[4] = qHTS profiling of the MIPE4 collection as inhibitors of Plasmodium falciparum (3D7) proliferation (AID 743344; call rule not given here); settings: P. falciparum 3D7 in erythrocytes, SYBR Green DNA fluorescence, 72 h; at 5.51 µM (top of the series) unless noted
Outline: (§1)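 Parasite DNA was quantified by SYBR Green I fluorescence (ex 485, em 535 nm) after overnight lysis in saponin/Triton buffer at room temperature. Cultures at 0.3% parasitemia and 2.5% hematocrit were first exposed to compound for 72 h at 37 C; signals were normalised to artemisinin (0.29 uM) and vehicle wells.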

[5] = qHTS profiling of the MIPE4 collection as inhibitors of Plasmodium falciparum (DD2) proliferation (AID 743345; call rule not given here); settings: P. falciparum Dd2 in erythrocytes, SYBR Green DNA, 72 h; at 5.51 µM (top of the series) unless noted
Outline: as §1

[6] = target: Tyrosyl-DNA phosphodiesterase 1 (Homo sapiens) (UniProt Q9NUW8); test: Confirmation Assay for Inhibitors of Tyrosyl-DNA Phosphodiesterase (TDP1) (AID 489007); settings: recombinant human TDP1 enzymatic activity, dose-response; further: potency means the concentration at half of the fitted maximal effect; nearly all actives have a fitted effect of over 40% in size
Outline: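 Loss of AlphaScreen signal reports Tdp1 cleavage of a dual-labelled DNA substrate. Conditions: 1 nM E. coli-derived enzyme, 15 nM substrate, 15 min compound preincubation, 5 min reaction, 10 min bead incubation, all at room temperature.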

[7] = target: Cytochrome P450 2C9 (Homo sapiens) (UniProt P11712); test: qHTS Assay for Inhibitors and Substrates of Cytochrome P450 2C9 (AID 883); further: nearly all actives have a fitted effect of over 60% in size; further: potency means the concentration at half of the fitted maximal effect
Outline: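 A luminogenic readout tracked human CYP2C9 (10nM) converting deoxyluciferin (100uM, at KM) in 25mM KPO4 during 60 min at 37C with regenerated NADPH. Values normalized to 57uM sulphaphenazole as complete inhibition.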

[8] = target: Cytochrome P450 2D6 (Homo sapiens) (UniProt P10635); test: qHTS Assay for Inhibitors and Substrates of Cytochrome P450 2D6 (AID 891); further: nearly all actives have a fitted effect of over 60% in size; further: potency means the concentration at half of the fitted maximal effect
Outline: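 Luminescent read-out of luciferin formed by 5 nM human CYP2D6 demethylating 30 uM Luciferin-ME EGE (Km level) over 60 min at room temperature after NADPH regeneration addition. Data normalized to full inhibition by 1.43 uM quinidine.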

[9] = target: Cytochrome P450 2C19 (Homo sapiens) (UniProt P33261); test: qHTS Assay for Inhibitors and Substrates of Cytochrome P450 2C19 (AID 899); further: nearly all actives have a fitted effect of over 60% in size
Outline: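 NADPH-dependent conversion of Luciferin-H EGE (10uM, at KM) by 5nM enzyme in 50mM KPO4, 60 min at 37C following 10 min compound preincubation. Stopped with luciferin detection buffer; luminescence read after 20 min.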

[10] = qHTS Assay for Identification of Small Molecule Antagonists for NFkB Signaling Pathway (AID 895; active means well fitted inhibition curve with a large enough effect in the signal ratio, with a control signal flat, not every such curve was filed as active; the % refers to the signal ratio)
Outline: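 NFkB-bla ME-180 cervical carcinoma cells with beta-lactamase reporter under NFkB response element; compounds added, then TNF alpha at 10 pM final (EC50), 5 h at 37 C. LiveBLAzer substrate 2 h, room temperature; emission 460/530 nm at 405 nm excitation.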

[11] = target: Alpha-galactosidase A (Homo sapiens) (UniProt P06280); test: Counterscreen for Glucocerebrosidase Inhibitors: qHTS Assay for Human alpha-Galactosidase at pH 4.5 (AID 992)
Outline: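 Citrate buffer pH 4.5, Tween-20 0.005%. Enzyme 2 nM, substrate 80 uM, 20 min RT. Stop pH 10. Fluorescence Ex 365/Em 440. AC50 by Hill fit.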

[12] = target: Muscarinic acetylcholine receptor M1 (Rattus norvegicus) (UniProt P08482); test: qHTS Assay for Antagonists of Acetylcholine Muscarinic M1 Receptor: Kinetic Measurement of Intracellular Calcium Response (AID 943);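 further: Fluo-4 calcium signal as peak divided by basal fluorescence over 4 min; nearly all actives have a fitted effect of over 75% in size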
Outline: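 Quantitative HTS in CHO-M1 (rat receptor) cells: 10 min compound exposure ahead of 100 nM carbachol, Fluo-4 fluorescence followed 4 min, value expressed as peak-to-basal ratio.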

[13] = target: Pyruvate kinase (Leishmania mexicana) (UniProt Q27686); test: qHTS Validation Assay for Inhibitors of Leishmania Mexicana Pyruvate Kinase (AID 945)
Outline: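 Compounds are tested as eight-point concentration series. Reactions contain 0.2 nM LmPYK E451W, 0.5 mM PEP, 0.1 mM ADP, 7 mM MgCl2 and 50 mM KCl at pH 7.2, run 1 h at room temperature, then read by PKLight luminescence.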

[14] = target: DNA dC->dU-editing enzyme APOBEC-3G (Homo sapiens) (UniProt Q9HC16); test: qHTS for inhibitors of Vif-A3G interactions: Validation (AID 588379)
Outline: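 Yellow fluorescence (Ex 488, Em 500-530) of Vif-coexpressing HeLa A3G-eYFP cells, scanned by Acumen cytometer, reports blocked A3G degradation. Cells plated at 700/well overnight at 37 deg C before compound addition, then a further overnight compound incubation at 37 deg C.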

[15] = S16 Schwann cell viability assay (CellTiter-Glo assay) (AID 624031);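 further: native untransfected S16 rat Schwann cells; cellular ATP luminescence as a viability measure; nearly all actives have a fitted effect of over 70% in size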
Outline: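 Parental S16 cells, 24 h compound, 37 °C. ATP-luminescence viability; DMSO = 0% activity, empty wells as reference; curves classified by fit quality and efficacy.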

Cytochrome P450 3A4 (Homo sapiens), sequence (P08684 whole entry, looked up): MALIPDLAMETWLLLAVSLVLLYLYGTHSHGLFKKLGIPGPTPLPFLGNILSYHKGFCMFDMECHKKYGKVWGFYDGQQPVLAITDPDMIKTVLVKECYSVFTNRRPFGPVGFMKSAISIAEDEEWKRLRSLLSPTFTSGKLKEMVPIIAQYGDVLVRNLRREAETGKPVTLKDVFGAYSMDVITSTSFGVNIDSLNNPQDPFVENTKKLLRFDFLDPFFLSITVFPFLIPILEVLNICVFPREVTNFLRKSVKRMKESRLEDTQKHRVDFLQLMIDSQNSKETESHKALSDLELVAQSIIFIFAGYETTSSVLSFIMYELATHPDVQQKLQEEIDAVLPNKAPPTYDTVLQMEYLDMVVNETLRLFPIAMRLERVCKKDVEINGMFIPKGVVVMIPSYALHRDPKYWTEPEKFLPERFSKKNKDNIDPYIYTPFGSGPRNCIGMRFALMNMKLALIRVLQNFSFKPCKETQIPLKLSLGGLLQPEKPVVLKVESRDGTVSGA
Cytochrome P450 2C9 (Homo sapiens), sequence (P11712 whole entry, looked up): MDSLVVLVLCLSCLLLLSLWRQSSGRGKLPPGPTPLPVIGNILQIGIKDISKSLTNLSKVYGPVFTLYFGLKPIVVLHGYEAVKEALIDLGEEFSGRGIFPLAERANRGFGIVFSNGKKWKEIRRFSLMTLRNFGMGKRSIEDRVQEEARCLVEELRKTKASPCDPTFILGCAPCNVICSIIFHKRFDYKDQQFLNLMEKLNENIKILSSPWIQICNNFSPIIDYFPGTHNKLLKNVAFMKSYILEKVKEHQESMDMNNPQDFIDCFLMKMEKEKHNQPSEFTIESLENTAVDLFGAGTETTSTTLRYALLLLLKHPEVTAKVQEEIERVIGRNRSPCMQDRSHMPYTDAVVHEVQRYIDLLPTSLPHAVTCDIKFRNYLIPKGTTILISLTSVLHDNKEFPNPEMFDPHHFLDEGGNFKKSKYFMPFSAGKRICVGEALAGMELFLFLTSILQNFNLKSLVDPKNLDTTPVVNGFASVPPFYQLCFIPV
Cytochrome P450 2C19 (Homo sapiens), sequence (P33261 whole entry, looked up): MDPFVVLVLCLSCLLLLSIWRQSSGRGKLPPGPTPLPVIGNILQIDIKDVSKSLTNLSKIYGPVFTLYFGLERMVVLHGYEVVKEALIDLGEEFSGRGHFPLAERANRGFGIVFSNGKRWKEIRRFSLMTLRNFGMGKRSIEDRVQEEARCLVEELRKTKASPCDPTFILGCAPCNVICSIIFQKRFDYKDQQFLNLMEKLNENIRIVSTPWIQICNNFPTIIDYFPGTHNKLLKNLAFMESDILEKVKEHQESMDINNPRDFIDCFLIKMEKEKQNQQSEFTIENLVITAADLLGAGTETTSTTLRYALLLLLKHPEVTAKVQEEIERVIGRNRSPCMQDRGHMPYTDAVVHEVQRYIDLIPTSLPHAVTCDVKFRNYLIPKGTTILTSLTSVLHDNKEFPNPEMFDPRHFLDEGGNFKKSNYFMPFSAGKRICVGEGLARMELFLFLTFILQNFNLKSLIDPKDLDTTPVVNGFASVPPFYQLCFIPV
Muscarinic acetylcholine receptor M1 (Rattus norvegicus), sequence (P08482 whole entry, looked up): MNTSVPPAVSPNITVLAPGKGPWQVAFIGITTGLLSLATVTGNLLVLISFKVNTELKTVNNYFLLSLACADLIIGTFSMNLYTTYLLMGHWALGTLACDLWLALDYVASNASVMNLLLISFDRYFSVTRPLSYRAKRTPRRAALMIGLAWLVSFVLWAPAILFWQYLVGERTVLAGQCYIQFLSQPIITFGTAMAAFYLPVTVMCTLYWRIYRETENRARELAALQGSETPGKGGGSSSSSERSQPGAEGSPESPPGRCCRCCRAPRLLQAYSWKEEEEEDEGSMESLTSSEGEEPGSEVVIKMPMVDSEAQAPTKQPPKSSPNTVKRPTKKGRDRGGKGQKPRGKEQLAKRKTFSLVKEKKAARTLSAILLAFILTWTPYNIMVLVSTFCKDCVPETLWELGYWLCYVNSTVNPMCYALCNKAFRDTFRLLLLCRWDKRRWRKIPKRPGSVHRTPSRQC
Tyrosyl-DNA phosphodiesterase 1 (Homo sapiens), sequence (Q9NUW8 whole entry, looked up): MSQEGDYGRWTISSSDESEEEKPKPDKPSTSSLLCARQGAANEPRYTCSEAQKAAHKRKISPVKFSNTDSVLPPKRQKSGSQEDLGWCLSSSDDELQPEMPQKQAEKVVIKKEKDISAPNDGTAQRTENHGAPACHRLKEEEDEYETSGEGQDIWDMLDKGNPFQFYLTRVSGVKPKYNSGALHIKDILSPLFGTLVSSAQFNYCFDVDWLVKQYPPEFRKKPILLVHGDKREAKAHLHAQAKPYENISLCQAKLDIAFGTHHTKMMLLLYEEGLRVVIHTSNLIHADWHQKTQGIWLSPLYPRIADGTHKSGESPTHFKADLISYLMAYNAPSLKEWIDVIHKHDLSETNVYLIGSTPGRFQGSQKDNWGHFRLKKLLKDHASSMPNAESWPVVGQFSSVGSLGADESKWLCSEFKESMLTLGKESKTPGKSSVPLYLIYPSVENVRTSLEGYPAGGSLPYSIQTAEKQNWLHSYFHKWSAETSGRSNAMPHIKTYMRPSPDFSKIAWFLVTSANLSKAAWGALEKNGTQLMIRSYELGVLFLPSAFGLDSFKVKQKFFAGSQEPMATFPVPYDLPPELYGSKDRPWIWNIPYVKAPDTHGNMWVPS
Alpha-galactosidase A (Homo sapiens), sequence (P06280 whole entry, looked up): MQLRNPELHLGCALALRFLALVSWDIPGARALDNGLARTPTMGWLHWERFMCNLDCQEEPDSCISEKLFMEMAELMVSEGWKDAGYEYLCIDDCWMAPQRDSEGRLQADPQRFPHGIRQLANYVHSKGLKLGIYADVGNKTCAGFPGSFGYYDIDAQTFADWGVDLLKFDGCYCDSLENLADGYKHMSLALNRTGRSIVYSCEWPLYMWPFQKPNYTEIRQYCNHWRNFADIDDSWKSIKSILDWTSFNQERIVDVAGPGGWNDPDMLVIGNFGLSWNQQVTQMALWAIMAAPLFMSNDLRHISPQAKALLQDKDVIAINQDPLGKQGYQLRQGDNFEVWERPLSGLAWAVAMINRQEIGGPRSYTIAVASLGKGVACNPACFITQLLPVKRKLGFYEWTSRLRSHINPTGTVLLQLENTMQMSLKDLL
Cytochrome P450 2D6 (Homo sapiens), sequence (P10635 whole entry, looked up): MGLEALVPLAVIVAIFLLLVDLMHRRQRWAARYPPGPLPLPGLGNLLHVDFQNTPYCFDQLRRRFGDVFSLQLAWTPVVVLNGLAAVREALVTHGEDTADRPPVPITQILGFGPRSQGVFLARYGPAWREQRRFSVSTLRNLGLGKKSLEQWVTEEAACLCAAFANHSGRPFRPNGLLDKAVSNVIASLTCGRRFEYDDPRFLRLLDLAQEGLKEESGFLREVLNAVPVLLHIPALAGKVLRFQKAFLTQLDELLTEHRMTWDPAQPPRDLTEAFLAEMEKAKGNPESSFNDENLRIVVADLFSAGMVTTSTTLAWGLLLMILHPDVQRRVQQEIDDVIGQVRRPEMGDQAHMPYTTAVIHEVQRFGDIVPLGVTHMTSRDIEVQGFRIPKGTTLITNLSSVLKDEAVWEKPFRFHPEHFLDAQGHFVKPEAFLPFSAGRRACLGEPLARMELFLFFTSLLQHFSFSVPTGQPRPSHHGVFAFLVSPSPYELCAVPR
Pyruvate kinase (Leishmania mexicana), sequence (Q27686 2-499 E452W): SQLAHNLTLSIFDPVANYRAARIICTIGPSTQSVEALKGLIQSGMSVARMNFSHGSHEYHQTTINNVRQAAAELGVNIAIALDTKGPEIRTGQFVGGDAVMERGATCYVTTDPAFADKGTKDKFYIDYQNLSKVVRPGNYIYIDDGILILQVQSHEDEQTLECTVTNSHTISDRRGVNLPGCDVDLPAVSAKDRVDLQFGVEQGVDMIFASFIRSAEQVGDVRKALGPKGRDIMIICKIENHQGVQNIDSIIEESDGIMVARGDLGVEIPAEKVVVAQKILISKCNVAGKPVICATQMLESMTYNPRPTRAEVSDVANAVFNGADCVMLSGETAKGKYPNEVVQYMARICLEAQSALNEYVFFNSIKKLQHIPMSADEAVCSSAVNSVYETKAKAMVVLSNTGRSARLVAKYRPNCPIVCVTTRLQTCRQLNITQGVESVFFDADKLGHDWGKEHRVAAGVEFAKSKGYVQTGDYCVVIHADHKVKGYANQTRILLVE
DNA dC->dU-editing enzyme APOBEC-3G (Homo sapiens), sequence (Q9HC16 whole entry, looked up): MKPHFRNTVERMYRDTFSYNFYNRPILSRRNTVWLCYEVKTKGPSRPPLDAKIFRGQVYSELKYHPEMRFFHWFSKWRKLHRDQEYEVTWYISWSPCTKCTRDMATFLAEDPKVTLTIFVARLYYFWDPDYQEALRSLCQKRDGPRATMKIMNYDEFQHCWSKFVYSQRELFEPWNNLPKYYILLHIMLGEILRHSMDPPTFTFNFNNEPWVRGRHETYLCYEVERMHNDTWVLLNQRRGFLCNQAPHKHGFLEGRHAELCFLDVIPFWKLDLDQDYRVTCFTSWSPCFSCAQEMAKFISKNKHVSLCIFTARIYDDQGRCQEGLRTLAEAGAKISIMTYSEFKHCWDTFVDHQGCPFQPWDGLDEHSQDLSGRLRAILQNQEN

SMILES: COc1ccc2[nH]cc(CCNc3ncncc3-c3ccccc3CN(C)C)c2c1
- Potency [1]: 631 nM (active)
- outcome [2]: inactive

SMILES: CC1CC2C3CCC4=CC(=O)C=C[C@@]4(C)[C@]3(F)C(O)C[C@]2(C)[C@]1(O)C(=O)CO (stereo partly specified)
- Potency [3]: inactive
- outcome [2]: inactive
- parasite growth, % of DMSO control [4]: 31.9% [at 28.5 µM]
- parasite growth remaining, % of DMSO control (lower = more inhibition) [5]: 90.9% [at 28.5 µM]

SMILES: CO/N=C(/C(=O)NC1C(=O)N2C(C(=O)O)=C(CSc3nc(=O)c(O)nn3C)CSC12)c1csc(N)n1 (stereo unspecified)
- Potency [3]: inactive
- outcome [2]: inactive
- Potency [6]: 1.78 µM (active) and 12.6 µM (active)

SMILES: C[C@@]12CCC(=O)C=C1CC[C@@H]1[C@@H]2[C@H](O)C[C@]2(C)[C@@H]1CC[C@]2(O)C(=O)CO
- Potency [7]: inactive
- Potency [8]: inactive
- Potency [9]: inactive

SMILES: CCN1CCC[C@@H]1CNC(=O)c1cc(S(N)(=O)=O)ccc1OC
- Potency [7]: inactive
- Potency [1]: inactive
- Potency [8]: inactive
- Potency [10]: inactive
- Potency [9]: inactive
- outcome [11]: inactive

SMILES: CC(=O)Oc1cc(OC(C)=O)c2c(c1)OC(c1ccc(OC(C)=O)c(OC(C)=O)c1)C(OC(C)=O)C2 (stereo unspecified)
- Potency [1]: 31600 nM (active)
- Potency [3]: inactive
- outcome [2]: inactive

SMILES: CN(C)[C@H]1C(=O)C(C(=O)NCN2CCCC2)=C(O)[C@]2(O)C(=O)C3=C(O)c4c(O)cccc4[C@@](C)(O)[C@H]3C[C@@H]12
- Potency [6]: 8.91 µM (active)

SMILES: N[C@@H](CO)C(=O)NNCc1ccc(O)c(O)c1O
- Potency [10]: inactive
- Potency [12]: inactive
- outcome [13]: inactive

SMILES: O=C(O)[C@H]1CCCN(CCC=C(c2ccccc2)c2ccccc2)C1
- Potency [7]: 7940 nM (active)
- Potency [12]: inactive
- outcome [13]: inactive

SMILES: C[C@@H](C(=O)O)c1cccc(C(=O)c2ccccc2)c1
- Potency [10]: inactive

SMILES: CCCN1C[C@H](CSC)C[C@H]2c3cccc4[nH]cc(c34)C[C@@H]21
- Potency [7]: inactive
- Potency [8]: 31.6 nM (active)
- Potency [9]: inactive

SMILES: CNc1nc(-c2ccccc2C(F)(F)F)nc2ccccc12
- Potency [3]: inactive
- outcome [2]: inactive

SMILES: C[N+]1(C)CCC[C@@H](OC(=O)C(O)(c2ccccc2)c2ccccc2)C1
- Potency [9]: inactive

SMILES: CC1(C)Oc2ccc(C#N)cc2[C@H](N2CCCC2=O)[C@H]1O
- Potency [7]: inactive
- Potency [9]: inactive
- outcome [14]: inactive
- Potency [15]: inactive

SMILES: CC(C)COC[C@H](CN(Cc1ccccc1)c1ccccc1)N1CCCC1
- Potency [8]: 15.8 nM (active)
- Potency [12]: inactive
- outcome [11]: inactive

SMILES: CC(=O)N(CC(O)CN(C(C)=O)c1c(I)c(C(=O)NC[C@@H](O)CO)c(I)c(C(=O)NC[C@@H](O)CO)c1I)c1c(I)c(C(=O)NC[C@@H](O)CO)c(I)c(C(=O)NC[C@@H](O)CO)c1I
- Potency [15]: inactive

SMILES: N=c1ccn2c(n1)OC1C(O)C(CO)OC12 (stereo unspecified)
- Potency [1]: inactive
- Potency [3]: inactive
- outcome [2]: inactive

SMILES: CN(C)CCOC(c1ccccc1)c1ccccc1 (tested in a mixture with another compound)
- Potency [3]: inactive
- outcome [2]: inactive

SMILES: CN[C@@H](CC(C)C)C(=O)N[C@@H]1C(=O)N[C@H](CC(N)=O)C(=O)N[C@@H]2C(=O)N[C@H]3C(=O)N[C@H](C(=O)N[C@H](C(=O)O)c4cc(O)cc(O)c4-c4cc3ccc4O)[C@H](O)c3ccc(c(Cl)c3)Oc3cc2cc(c3O[C@H]2O[C@@H](CO)[C@@H](O)[C@@H](O)[C@@H]2O[C@@H]2C[C@](C)(N)[C@H](O)[C@H](C)O2)Oc2ccc(cc2Cl)[C@@H]1O
- Potency [15]: inactive

SMILES: C[C@@](N)(Cc1ccc(O)cc1)C(=O)O
- Potency [1]: inactive
- Potency [3]: inactive
- outcome [2]: inactive
- outcome [11]: inactive

SMILES: COc1ccc(C[C@@H]2c3cc(OC)c(OC)cc3CC[N@+]2(C)CCC(=O)OCCCCCOC(=O)CC[N@@+]2(C)CCc3cc(OC)c(OC)cc3[C@H]2Cc2ccc(OC)c(OC)c2)cc1OC
- Potency [15]: inactive

SMILES: CN(C)Cc1ccccc1-c1nccc(NCc2cccs2)n1
- Potency [8]: 1580 nM (active)
- outcome [2]: inactive
